Sampled rows, rich in hits. Any-hit rate of the full collection: about 28%.
CYP2C9 inhib: blockers of cytochrome P450 2C9 activity – biochemical, luminescence, ADME assay, primary screen; P11712; CYP2C9 Supersomes, luciferin-H conversion; 96,000 compounds, 20% hits; inhibition, % at 5 µM;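 active = blocking of liver enzyme CYP2C9 beyond about 50% at 5 µM, limit read from the data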
Target sequence (P11712 whole entry, looked up): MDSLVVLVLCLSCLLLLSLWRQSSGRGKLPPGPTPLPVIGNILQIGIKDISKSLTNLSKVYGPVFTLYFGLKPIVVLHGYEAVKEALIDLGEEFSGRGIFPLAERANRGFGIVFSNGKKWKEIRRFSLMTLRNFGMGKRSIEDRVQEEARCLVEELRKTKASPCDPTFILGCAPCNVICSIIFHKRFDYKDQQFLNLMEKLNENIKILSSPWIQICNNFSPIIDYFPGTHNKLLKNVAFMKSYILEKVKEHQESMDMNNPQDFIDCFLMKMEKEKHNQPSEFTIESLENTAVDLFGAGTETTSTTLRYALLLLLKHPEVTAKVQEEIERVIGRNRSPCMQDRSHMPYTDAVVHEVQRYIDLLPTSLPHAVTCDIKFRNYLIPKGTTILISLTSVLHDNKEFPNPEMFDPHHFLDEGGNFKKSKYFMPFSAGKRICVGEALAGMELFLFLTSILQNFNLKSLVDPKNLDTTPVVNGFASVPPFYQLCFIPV
PLK1 kinase inh: human PLK1 kinase inhibitors, primary screen, biochemical, TR-FRET; 97,000 compounds, 0.53% hits; recombinant PLK1 kinase, TR-FRET peptide phosphorylation; inhibition, % at 10 µM; Serine/threonine-protein kinase PLK1 (Homo sapiens), P53350;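 active = inhibition of 50% or more in the single-concentration screen; inactive = inhibition below 50%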;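 also: 0% = DMSO max control and 100% = H-89 dihydrochloride min control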
CYP2C19 activ: human CYP2C19 activators, primary screen, biochemical, luminescence; Cytochrome P450 2C19 (Homo sapiens), P33261; recombinant CYP2C19, luciferin-H EGE luminescence; hits give high values; 0 = fully inhibited enzyme, 1 = untreated enzyme; activation factor at 5 µM; 96,000 tested, under 10 active; AID 1025, 2008;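 active = activation factor of at least 2 at 5 µM in the primary screen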;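 also: 0 = wells with 2.5 mM tranylcypromine and 1 = vehicle-only wells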
CYP2C9 act: human CYP2C9 activators, primary screen, biochemical, luminescence; AID 1024, 2008; 96,000 compounds, 1.4% hits; activation factor at 5 µM; recombinant CYP2C9, luciferin-H conversion; hits give high values; factor 1 = untreated enzyme, 0 = blocked;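 active = activation factor of 2 or more for CYP2C9 at a 5 µM dose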;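 also: 0 = sulfaphenazole-blocked wells and 1 = vehicle-only wells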
Plk1 PBD FP: Plk1 polo box domain binding inhibitors, primary screen, biochemical, fluorescence polarization; Plk1 PBD phosphopeptide binding; 97,000 compounds, 0.13% hits; inhibition, %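 (tested at about 20 µM)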; AID 693, 2007; in the data active = inhibition above about 34%, passing the limit was not always enough
CYP2C19 inhib: blockers of cytochrome P450 2C19 activity – biochemical, luminescence, ADME assay, primary screen; P33261; inhibition, % at 5 µM; CYP2C19 Supersomes, luciferin-H EGE luminescence, 30 min; AID 778, 2007; 96,000 compounds, 21% hits;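 active = CYP2C19 inhibition above a set limit at 5 µM in the primary screen, cut at about 50% in these data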;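 also: plate controls were negative control wells for no effect and 2.5 mM tranylcypromine positive control for full effect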
An asterisk follows results filed as active; x = no result shown.

SMILES | CYP2C9 inhib | PLK1 kinase inh | CYP2C19 activ | CYP2C9 act | Plk1 PBD FP | CYP2C19 inhib
COc1cccc(C(=O)NCc2ccc(N3CCN(C(=O)OC(C)(C)C)CC3)cc2)c1 | 44 | -10 | 0.8 | 0.6 | -2 | 23
CCOC(=O)N1CCN(c2nc(C)c3c(n2)CC(C)CC3=O)CC1 (stereo not given) | 52* | -15 | 0.6 | 0.5 | 12 | 39
COc1ccc(-n2c(SCC(N)=O)nc3sc4c(c3c2=O)CCN(C)C4)cc1 | 33 | x | 0.3 | 0.7 | x | 73*
CC(=O)c1cc2c(cc1NC(=O)Nc1cccc(Cl)c1)OCCO2 | 4 | -12 | 1 | 1 | -4 | -4
Cc1ccc(N2C(=O)CSC2c2cccnc2)cc1F (stereo not given) | -6 | -7 | 0.9 | 1.1 | 5 | 12
c1ccc(-n2cnc3cc(NCc4ccncc4)ccc32)cc1 | 94* | -11 | 0 | 0.1 | 13 | 99*
CCN(CC)S(=O)(=O)c1cccc(C(=O)OCc2cc(=O)n3nc(C)sc3n2)c1 | 55* | -17 | 0.8 | 0.4 | 8 | 23
Cc1cc(C)c(S(=O)(=O)N2CCCCC2)c(C)c1N(C)S(=O)(=O)c1ccccc1 | 59* | -21 | 0.7 | 0.4 | 0 | 30
CCCCCCCNC(=O)COc1ccc2c(c1)C(=O)CC(C)(C)O2 | 96* | -13 | 0.1 | 0 | -3 | 88*
COc1ccc(C(=O)CN2C(=O)C(C)(C)Oc3ccc(C(=O)N4CCCCCC4)cc32)cc1 | 78* | -5 | 0.4 | 0.2 | 7 | 57*
O=C(c1ccco1)N1CCN(c2ncnc3c2[nH]c2ccccc23)CC1 | 40 | 2 | 0.3 | 0.6 | 4 | 67*
Cc1ccccc1NC(=O)c1cnc2ccccn2c1=O | 5 | -8 | 0.8 | 1 | 1 | 20
CCC(CC)C(=O)NCCc1cc2ccc(C)c(C)c2[nH]c1=O | 13 | x | 1.1 | 0.9 | x | -5
CCCc1cn(S(=O)(=O)c2ccc(OC)cc2OC)nc1N | 12 | -14 | 0.5 | 0.9 | -10 | 48
O=C(O)Cn1ccnc1 | 9 | -21 | 0.8 | 0.9 | -8 | 17
CCN(CCCNC(=O)C1CCN(S(=O)(=O)N2CCOCC2)CC1)c1cccc(C)c1 | 12 | 2 | 0.9 | 0.9 | -3 | 14
CCN(c1ccccc1)S(=O)(=O)c1ccc(F)cc1C | 10 | -11 | 0.3 | 0.9 | 14 | 67*
c1ccc2c(c1)nc1n2CN(Cc2ccc3c(c2)OCO3)CN1 | -11 | 3 | 1.1 | 1.1 | 0 | -10
Brc1ccc(C2Nc3cccc4cccc(c34)N2)o1 | 20 | 10 | 0.3 | 0.8 | -3 | 71*
CCN(CC)S(=O)(=O)c1ccc(NC(=O)C2CCCO2)cc1 (stereo not given) | 21 | -11 | 0.9 | 0.8 | -22 | 9
COCCn1c(-c2ccc(Cl)cc2)cnc1SCC(=O)NCc1cccs1 | 86* | -5 | 0.1 | 0.1 | 5 | 92*
COC(=O)CN(c1nc(C)c(Br)c(OC)n1)S(=O)(=O)c1ccc(C)cc1 | 89* | 0 | 0.1 | 0.1 | -14 | 90*
COc1cc(OC)cc(C(=O)Nc2ccc(-n3cnnn3)c(C)c2)c1 | 92* | 2 | 0.2 | 0.1 | -6 | 83*
Cc1ccc(Nc2nc(C(=O)N3CCC(C(=O)N4CCN(C)CC4)CC3)cs2)cc1 | 30 | 10 | 0.2 | 0.7 | -11 | 77*
COc1ccc(-c2cc(-c3ccc(OC)c(OC)c3)n[nH]2)c(O)c1 | -23 | -4 | 1 | 1.2 | 7 | -2
SMILES | CYP2C9 inhib | PLK1 kinase inh | CYP2C19 activ | CYP2C9 act | Plk1 PBD FP | CYP2C19 inhib
CC(C)CCNC(=O)Cn1c2c(c(-c3ccccc3Cl)cc1=O)CCC2 | 62* | -15 | 0.9 | 0.4 | 0 | 13
C=CCn1c(CSCc2ccc(Cl)cc2)nnc1SCC(=O)NCc1ccccc1 | 81* | -7 | 0.1 | 0.2 | -26 | 87*
OC(COCc1ccc2c(c1)OCO2)CN1CCN(Cc2ccccc2)CC1 (stereo not given) | 23 | -12 | 1.1 | 0.8 | -6 | -6
CC(OC(=O)c1ccc2ccccc2n1)C(=O)Nc1ccc(N2CCOCC2)cc1 (stereo not given) | 13 | -12 | 1 | 0.9 | 15 | 4
O=c1c2ccccc2nc2n1C(CSCc1ccc(Cl)cc1Cl)CS2 (stereo not given) | 22 | -12 | 0.4 | 0.8 | 5 | 64*
CC(=O)Nc1ccc(S(=O)(=O)n2cnc3cc(C)c(C)cc32)cc1 | 78* | -8 | 0 | 0.2 | 0 | 100*
CCOC(=O)c1ccc(NC(=O)C2CCN(S(=O)(=O)CC)CC2)cc1 | 11 | -4 | 0.8 | 0.9 | 0 | 18
Cc1ccc(S(=O)(=O)CNC(=S)c2cccc(C)c2)cc1 | -90 | -11 | 0.1 | 1.9 | -29 | 94*
CCOc1ccccc1CNC(=O)C1CCN(C(=O)c2sccc2-n2cccc2)CC1 | -8 | -11 | 0.2 | 1.1 | 29 | 84*
Fc1cccc(NCc2ccoc2)c1 | -2 | -2 | 1 | 1 | -2 | -3
CCOC(=O)c1c(-c2ccccc2)oc2ccc(O)c(CN3CCOCC3)c12 | 48 | -6 | 0.4 | 0.5 | -2 | 56*
CCOc1ccc(NC(=O)CSc2nnc(-c3ccccc3)n2N)cc1 | 2 | -17 | 1.1 | 1 | 2 | -9
Cc1ccccc1C(=O)Nc1cccc(NC(=O)Cn2cnc3c(=O)n(C)c(=O)n(C)c32)c1 | 59* | 0 | 0.9 | 0.4 | 3 | 6
Cc1cc(C)n(-c2nc(-c3ccccc3)cs2)n1 | 7 | -5 | 0.9 | 0.9 | 11 | 5
O=C(Nc1ccc(NC(=O)C2CC2)nc1)c1cccnc1 | 15 | x | 1 | 0.8 | x | 5
CCOC(=O)CSc1nc(-c2ccc(OC)cc2)ns1 | -4 | 3 | 0.9 | 1 | -20 | 13
COc1cc(C(=O)N2CCC(n3c(C)nc4cc(F)ccc43)CC2)cc(OC)c1OC | x | -1 | x | x | 16 | x
COC(=O)c1ccccc1N(Cc1ccccc1)S(C)(=O)=O | 29 | -2 | 0.2 | 0.7 | 15 | 78*
Cc1cc(C)n(-c2ccc(C(=O)OCC(=O)c3c(N)n(C)c(=O)n(C)c3=O)cc2)n1 | 11 | x | 0.8 | 0.9 | x | 20
N=C1C(c2nc(-c3ccc(F)cc3)cs2)=C(O)CN1Cc1ccc(Cl)cc1 | 53* | -11 | 0.5 | 0.5 | -11 | 45

Screens as filed in PubChem BioAssay.
